The supplement of paper PMC6555819

The sequences below were run on VDR:RXRa (NR concentration 270 nM, RXRa partner concentration 90 nM) (assay: PBM binding z-score (relative to random genomic background probes); higher = stronger binding; sequences stand for … in GC…GCGATTGACAGCGTAGAATGAAGG).
Protocol: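 Protein-binding microarray (Agilent 4x180K custom design, double-stranded 60-nt probes: 5' GC cap, 34-nt variable region, 24-nt constant primer region; full probe sequence given). Purified or IVT nuclear receptor:RXRα heterodimers (3:1 NR:RXRα, mostly 270:90 nM) or homodimers were incubated for 1 h in PBS with 2% milk and no ligand, then detected with Alexa488 antibodies. Fluorescence from o1-orientation probes (~5 replicates averaged) was converted to z-scores against 500 random hg19 background probes. Variable regions are seed direct-repeat (DR0–DR5) sites, all their single-nucleotide variants and half-site ablations.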

Row | Sequence | PBM binding z-score
1 | CTTACTGGGCCATTCAGAGGTCATTGATCATATG | 4.23
2 | CTACCAAGCTGAACAAGGTCGTTGATTACTATTC | 1.51
3 | AGAACGAGGGCACTCTGAGTTGATAGCAGAGTAG | 1.88
4 | ATCTCTAGGTAAAGACAGTTCAGTGAATGCAAAT | 1.53
5 | ACTAGTTGGTCAGCCGAGGTCACACACAATTCGG | 4.66
6 | ATCGAAAGGTCGAAGGTGAGTATGCCCACCCGAA | 2.68
7 | TAGCTTAGGTCATGGGCCAGTATACCACGCGAAC | 2.15
8 | CCTACTGGGCCATTCAGAGGTCATTAATCATATG | 3.64
9 | CGTCCAAGGTCATAGGAGGTCGGTGAAGACAGAT | 5.71
10 | CCTAGTTGGTCATGAGGTCACACACCGGATATGA | 4.97
11 | CTCGAAAGGTCGGTTGAGGTGAGTGTACGGATAA | 2.42
12 | GCATATAGGTAATACAAGGAGAAAGTCCGATTGT | -0.177
13 | ATCGAAAGGTCGAGGTGAGTAGAGAGAAAGGGAA | 2.27
14 | TGTCAAAGTTCAAAGATAACGTAAGTATCCACAC | 4.23
15 | GCTGACAGGTGAAACGCAGGTAACTCAGGGTGGC | -0.355
16 | TCGTGTAGATCAAAGGTTAAGAAAGCCGAAGCCT | 1.45
17 | CGTCCAAGGTCAAAGGTTAGTGAAGAGATGACGG | 5.39
18 | CCTGCTAGGTCATGGTCAGCTACTCTACAGTATG | 1.46
19 | GCTTGTAGATCAAGGTTAAGTAAGACTAAGCTAA | 0.257
20 | TCTCGGAGGGCACGAAGGTCAGAGCTTTCCAGAG | 5.15

Row | Sequence | PBM binding z-score
21 | GCTGCTAGGTCAGGGTGGTCAGCTAACGGGTACG | 1.25
22 | CGTCCAAGGTTAGCAGGTCAGTGAAAGCGACGTG | 1
23 | TCTAGCAGGGCAGAGGGTCACTCAAGAGGTACGG | 1.63
24 | ACTTACGGGTCAACGAGGTTATAGGACGCGTATA | 7.69
25 | CCGACTGGGGCAAAGGTTACTATACTCAGTACGA | 1.12
26 | TGAATGAGGTTATAAGATCACGGAACGTTGCAAA | 1.53
27 | TCTTGTAGATCAATAGAGGATAAGAAAGTGCGCT | 0.432
28 | TGAATGAGGGTAAAGATCAGGGAACGTGGCGTCG | -0.0441
29 | AGAATGAGGTTATAAGTAGATCAGGGAAGAAAGT | 1.26
30 | GGCACGAGGGCATTCGAGTTGATAGCATGGCGAT | 3.54
31 | CCTAGCAGGCCAAGCTGGGTCACTCAAGGCTTGA | 0.17
32 | CCAGACAGGTGAGAAGGTAATTCAGCCTCGATTA | -0.16
33 | TCTAGTTTGTCAAAGGTCACACACTCGAAATGCG | 5.12
34 | AATACAGGGTCATCGTAGGCCAGAGTCCGCACAG | 5.19
35 | CGTCCAAGGTCAGAGAGGTCAGTTAATGCCGAGT | 7.74
36 | TCATATAGGTAAAAGGTGAGAGTCGGTGTGGTAA | 1.29
37 | CGTCCACGGTCAAAGGTCAGTGAAGAGATGACGG | 3.76
38 | CGAAGTAGGTCATTGACAGGACAGTGAATAGTAA | 2.62
39 | TCATATAGGTAAACAGGTCAAAGTCCGTAAGTTA | 2.87
40 | TAGCCTAGGTAATTCAGGGGCCAGTATAGAAAGC | -0.417
